Test results: PubChem BioAssay (NCI)
About 79,000 compounds went through this panel and 15% of them were active in at least one assay; those are over-represented in the sample as a whole. Rule as the data show it: active = growth inhibition above about 70%; inactive = the rest.

Key:
[1] = NCI Yeast Anticancer Drug Screen. Data for the rad50 strain (AID 155);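 also: 0% = growth of vehicle-only cultures of the same strain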; settings: S. cerevisiae rad50 strain growth inhibition; at 50.0 µM; hits give high values
Outline: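 Readout: growth inhibition relative to vehicle-treated cultures. Compound exposure was carried out in a genetically defined yeast strain deficient in DNA damage repair.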

[2] = NCI Yeast Anticancer Drug Screen. Data for the mec2-1 strain (AID 157); settings: S. cerevisiae mec2-1 strain, at 50.0 µM, hits give high values
Outline: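 Test agents were screened against the mec2-1 yeast strain, with defined DNA repair or cell cycle alteration. Growth was scored as inhibition against vehicle-only controls.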

[3] = NCI Yeast Anticancer Drug Screen. Data for the sgs1 mgt1 strain (AID 161);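 also: 0% = growth of cultures given vehicle only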; settings: S. cerevisiae sgs1 mgt1 strain, at 50.0 µM, hits give high values
Outline: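 Mutant yeast exposed to compound; growth scored against vehicle-only wells.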

[4] = NCI Yeast Anticancer Drug Screen. Data for the cln2 rad14 strain (AID 165);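 also: 0% = growth equal to vehicle treated cultures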; settings: S. cerevisiae cln2 rad14 strain, at 50.0 µM, hits give high values
Outline: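 Growth of compound-exposed yeast (cln2 rad14 genotype) measured and expressed as inhibition relative to vehicle.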

[5] = NCI Yeast Anticancer Drug Screen. Data for the bub3 strain (AID 167); settings: S. cerevisiae bub3 mutant strain, at 50.0 µM, hits give high values
Outline: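 Readout: yeast growth inhibition, expressed relative to vehicle-only wells. The test organism is a mutant strain from a panel with lesions in DNA repair or checkpoint genes.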

[6] = NCI Yeast Anticancer Drug Screen. Data for the mlh1 rad18 strain (AID 175); settings: S. cerevisiae mlh1 rad18 strain growth inhibition; at 50.0 µM; hits give high values
Outline: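 In this whole-cell yeast screen, a strain with altered DNA damage repair is challenged with compound, and its growth is measured against matched vehicle-treated controls.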

Measured: growth inhibition

O=C1/C(=N\O)C2CCC1C2 (stereo not given)
inactive: [1] -11.2% | [2] 0.75% | [3] 0.3% | [4] 2.5% | [5] -9.2% | [6] 0.85%

COc1cccc(/C=N/[N-]C(N)=O)c1[O-].[OH3+].[Pd+2]
inactive: [1] 7.65% | [2] 8.2% | [3] 15.9% | [4] 7.4% | [5] 18.9% | [6] 21.6%

CN(C)c1ccc2c(c1)Cc1cc(NC(=O)CCC(=O)O)ccc1-2
inactive: [1] 8.7% | [2] 6.4% | [3] 19.4% | [4] -1.6% | [5] 8.85% | [6] 14.3%

C1=C(N2CCOCC2)CCC(N2CCOCC2)=C1
inactive: [1] -2.85% | [2] 21.9% | [3] 20.8% | [4] 41.9% | [5] -8.65% | [6] -12.2%

Cc1nc(C(N)=S)sc1C(=O)/C=C/c1c(O)ccc2ccccc12
inactive: [1] 49.4% | [2] 9.55% | [3] 33.4% | [4] 23.8% | [5] 31.1% | [6] 40.3%

CN(C)C=S
inactive: [1] -4.6% | [2] 1.9% | [3] -9.85% | [4] -12.6% | [5] -13.1% | [6] -4%

O=C1CN(c2ccccc2)C(=O)CN1/N=C/c1ccc[nH]1
inactive: [1] -27.4% | [2] -7.55% | [3] -4.9% | [4] -21.4% | [5] -7.7% | [6] -13.4%

O=C1CCC(=O)N1n1c(Cc2ccc(Cl)cc2)n[nH]c1=O
inactive: [1] 17.4% | [2] 8.5% | [3] 19.1% | [4] 4.85% | [5] 12.8% | [6] -44.6%

CC12CCC3c4ccc(OC(=O)c5ccc([N+](=O)[O-])cc5)cc4CCC3C1CCC2=O (stereo not given)
inactive: [1] 13.8% | [2] -6.95% | [3] -6.45% | [4] 5.75% | [5] -0.65% | [6] -1.75%

Cc1ccc(/C([O-])=C(/C(=S)Nc2ccccc2)[n+]2ccccc2)cc1
inactive: [1] -5.3% | [2] 22% | [3] 7.55% | [4] -22.1% | [5] 18.1% | [6] 13.1%

c1ccc(SC2(Sc3ccccc3)CCCC2)cc1
inactive: [1] -9.15% | [2] -22.1% | [3] -12.2% | [4] -0.5% | [5] -24.6% | [6] -17.4%

Cc1ccc2nc(NC(=O)OCc3ccccc3)sc2c1
inactive: [1] 4.1% | [2] 20.1% | [3] -11.8% | [4] 6.95% | [5] 8.6% | [6] 9.65%

CC(=O)OCC1OC(n2nc(/C=C/c3ccco3)c(=O)n(-c3ccccc3)c2=S)C(OC(C)=O)C(OC(C)=O)C1OC(C)=O (stereo not given)
inactive: [1] 57.5% | [2] 14.8% | [3] 61% | [4] 29.4% | [5] 16.4% | [6] 56.4%

O=[N+]([O-])c1cc(Cl)ccc1Sc1ccccc1
inactive: [1] 39.6% | [2] 8.25% | [3] 34.3% | [4] 21.9% | [5] 24.7% | [6] 27.3%

O=C(NC[N+]12CCO[B-]1(c1ccccc1)OCC2)c1ccccc1O (stereo not given)
inactive: [1] 25.9% | [2] -8.4% | [3] 4.7% | [4] 13.3% | [5] -0.75% | [6] 10.5%

Cc1ccc(Cc2n[nH]c(=O)n2/N=C\CC/C=N\n2c(Cc3ccc(C)cc3)n[nH]c2=O)cc1
inactive: [1] -13.9% | [2] -23.6% | [3] -18.1% | [4] -0.9% | [5] -28.9% | [6] -4.05%

CC1(C)C2CCC1(C)C(S)C2 (stereo not given)
inactive: [1] 7.5% | [2] -1% | [3] -2.75% | [4] -57.1% | [5] -2% | [6] 11.9%

COc1ccc(Cl)cc1NC(=O)c1cccc(Cl)c1
inactive: [1] 18.8% | [2] 16.9% | [3] 7.8% | [4] 10.9% | [5] 30.1% | [6] -0.3%

COc1ccccc1C=NC12CC3CC(CC(C3)C1)C2
inactive: [1] -29.2% | [2] -12.6% | [3] 2.55% | [4] 1.9% | [5] -4.2% | [6] -16.6%

CN1C(=O)C(Cc2cnc[nH]2)NC1=S (stereo not given)
inactive: [1] 11.5% | [2] 25.1% | [3] 22.6% | [4] -7.5% | [5] 10.7% | [6] 1.1%
